From PubChem BioAssay (EPA / NIEHS)
Results filed as inconclusive are left out. Calls of active or inactive are those of the source. How the source made its calls: active means hit-call score of the fitted dose curve at least 0.9, where 1 is the maximum; inconclusive means response in the unintended direction; inactive means score below 0.9.

Biological target: Estrogen receptor beta (Homo sapiens) (UniProt Q92731)
Test: OT_ER_ERbERb_0480: Odyssey Thera (OT) 8-hour HEK293T Protein-Complementation Assay for Estrogen Receptor-beta/-beta Homodimer (AID 2283357);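 further: active means signal gain over DMSO baseline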
In short: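 Readout: increase in mean fluorescence intensity (nucleus for agonists; nucleus plus cytoplasm for antagonists) relative to DMSO, from a reporter-fragment complementation of human ER-beta LBD homodimer in HEK293T cells dosed 8 hours.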

Sequence of Estrogen receptor beta (Homo sapiens) (Q92731 whole entry, looked up): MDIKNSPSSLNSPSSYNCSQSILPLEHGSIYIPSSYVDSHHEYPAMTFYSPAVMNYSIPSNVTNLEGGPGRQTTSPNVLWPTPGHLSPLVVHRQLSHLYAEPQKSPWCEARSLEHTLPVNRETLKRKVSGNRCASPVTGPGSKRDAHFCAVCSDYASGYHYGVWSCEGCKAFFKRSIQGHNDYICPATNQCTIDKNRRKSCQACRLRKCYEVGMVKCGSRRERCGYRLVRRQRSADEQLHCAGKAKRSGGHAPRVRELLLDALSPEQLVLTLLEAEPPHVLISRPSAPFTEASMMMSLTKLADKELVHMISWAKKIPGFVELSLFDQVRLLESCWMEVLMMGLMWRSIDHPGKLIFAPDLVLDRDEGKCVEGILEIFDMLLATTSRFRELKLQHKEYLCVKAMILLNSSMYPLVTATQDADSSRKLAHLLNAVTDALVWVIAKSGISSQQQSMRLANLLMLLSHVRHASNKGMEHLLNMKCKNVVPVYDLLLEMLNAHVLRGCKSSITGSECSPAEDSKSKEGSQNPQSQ

| Structure (SMILES) | outcome | AC50 |
| --- | --- | --- |
| CCCCCCCCC=O | inactive |  |
| CCCCC[Si](OCC)(OCC)OCC | inactive |  |
| NC(=O)Nc1ccc(Cl)cc1 | inactive |  |
| CC(=O)OCCOC(C)=O | inactive |  |
| CCCCCCCCCCCCCOS(=O)(=O)O | inactive |  |
| NCCCN1CCOCC1 | inactive |  |
| BrC1CCC(Br)C(Br)CCC(Br)C(Br)CCC1Br (stereo not given) | inactive |  |
| Cc1ccc(S)cc1 | inactive |  |
| CC(C)c1cccc(O)c1 |  | 52 µM (active) |
| CCC/C=C/C=O | inactive |  |
| OCCN1CCNCC1 | inactive |  |
| CCCCCCCCCCCCCC(=O)O | inactive |  |
| O=C1c2ccccc2C(=O)N1SC1CCCCC1 | inactive |  |
| OCCOCCOCCOCCO | inactive |  |
| CCCCOCCOCCOCCOCCO | inactive |  |
| CCN(CC)c1ccc2c(-c3ccccc3C(=O)O)c3ccc(=[N+](CC)CC)cc-3oc2c1 |  | 12.2 µM (active) |
| CC1COc2ccccc2N1C(=O)C(Cl)Cl (stereo not given) | inactive |  |
| CCCCCCCCC | inactive |  |
| c1ccc(CCCc2ccccn2)cc1 | inactive |  |
| CCCCc1ccc(N)cc1 | inactive |  |
| CC(C)(N)CO | inactive |  |

Biological target: Nuclear receptor subfamily 1 group I member 2 (Homo sapiens) (UniProt O75469)
Test: NVS_NR_hPXR: NovaScreen (NVS) Nuclear Receptor Binding Assay for human Pregnane X Receptor (PXR) (AID 2283365);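 further: a drop in FRET signal versus DMSO baseline means the compound binds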
In short: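 Read-out: TR-FRET, human PXR, 2 h post-dosing, cell-free. Loss of signal vs DMSO taken as binding activity; 25 uM primary, concentration series secondary.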

Sequence of Nuclear receptor subfamily 1 group I member 2 (Homo sapiens) (O75469 whole entry, looked up): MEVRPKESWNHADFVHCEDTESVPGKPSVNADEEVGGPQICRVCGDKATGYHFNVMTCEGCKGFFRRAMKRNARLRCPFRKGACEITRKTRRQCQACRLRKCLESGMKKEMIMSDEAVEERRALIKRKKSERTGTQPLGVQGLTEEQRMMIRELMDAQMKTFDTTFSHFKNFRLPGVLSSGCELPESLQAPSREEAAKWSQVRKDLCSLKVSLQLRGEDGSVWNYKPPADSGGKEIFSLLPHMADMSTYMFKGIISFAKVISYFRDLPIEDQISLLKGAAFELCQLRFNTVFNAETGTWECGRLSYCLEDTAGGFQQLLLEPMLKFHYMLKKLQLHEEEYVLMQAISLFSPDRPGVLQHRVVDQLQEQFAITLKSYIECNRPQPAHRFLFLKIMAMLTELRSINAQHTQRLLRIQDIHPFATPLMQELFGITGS

| Structure (SMILES) | outcome |
| --- | --- |
| CCCCC[Si](OCC)(OCC)OCC | inactive |
| CCCCCCCCCCCCCOS(=O)(=O)O | inactive |
| CC(C)c1cccc(O)c1 | inactive |
| CCC/C=C/C=O | inactive |
| CCCCCCCCCCCCCCCC(=O)OC[C@H](O)[C@H]1OC(=O)C(O)=C1O | inactive |

Biological target: Peroxisome proliferator-activated receptor gamma (Homo sapiens) (UniProt P37231)
Test: NVS_NR_hPPARg: NovaScreen (NVS) Nuclear Receptor Binding Assay for human Peroxisome Proliferator-activated Receptor gamma (PPARg) (AID 2283370)
In short: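 Extracted receptor protein, cell-free; compound incubated 2 h then fluorescence polarization read. Baseline: DMSO. Actives from 25 uM duplicate screen re-run across concentrations.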

Sequence of Peroxisome proliferator-activated receptor gamma (Homo sapiens) (P37231 whole entry, looked up): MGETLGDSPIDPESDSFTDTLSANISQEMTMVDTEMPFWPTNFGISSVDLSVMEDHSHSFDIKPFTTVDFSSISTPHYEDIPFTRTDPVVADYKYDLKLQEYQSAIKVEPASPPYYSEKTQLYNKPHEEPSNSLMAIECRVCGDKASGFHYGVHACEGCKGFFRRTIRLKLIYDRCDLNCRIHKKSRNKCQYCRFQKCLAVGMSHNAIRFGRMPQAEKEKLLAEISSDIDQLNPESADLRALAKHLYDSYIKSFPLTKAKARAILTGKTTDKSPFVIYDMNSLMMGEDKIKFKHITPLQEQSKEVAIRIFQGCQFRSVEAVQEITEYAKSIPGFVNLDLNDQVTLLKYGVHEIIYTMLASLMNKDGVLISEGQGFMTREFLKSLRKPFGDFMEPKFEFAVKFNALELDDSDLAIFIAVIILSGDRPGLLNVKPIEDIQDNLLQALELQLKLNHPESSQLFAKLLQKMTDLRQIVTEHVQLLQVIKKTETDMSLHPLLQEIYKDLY

| Structure (SMILES) | outcome | AC50 |
| --- | --- | --- |
| O=Nc1ccc(Nc2ccccc2)cc1 | inactive |  |
| CCCCCCCCCCCCCOS(=O)(=O)O |  | 0.832 µM (active) |
| BrC1CCC(Br)C(Br)CCC(Br)C(Br)CCC1Br (stereo not given) | inactive |  |
| CCC/C=C/C=O | inactive |  |
| OCCN1CCNCC1 | inactive |  |
| CCCCCCCCCCCCCC(=O)O | inactive |  |
| CCCCCCCCCCCCCCCC(=O)OC[C@H](O)[C@H]1OC(=O)C(O)=C1O |  | 25 µM (active) |
| c1ccc(CCCc2ccccn2)cc1 | inactive |  |

Biological target: mouse Estrogen Receptor alpha (Era), Esr1 (gene 13982) (UniProt P19785)
Test: NVS_NR_mERa: NovaScreen (NVS) Nuclear Receptor Binding Assay for mouse Estrogen Receptor alpha (Era) (AID 2283378);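 further: hit means loss of bound radioligand signal relative to DMSO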
In short: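 Measurements come from scintillation counting after filtration, taken 18 hours after chemicals were added to a cell-free mouse Era preparation with radioligand. Screening was duplicate at 25 uM, with concurrent positive and negative controls and confirmatory concentration series for actives.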

Sequence of mouse Estrogen Receptor alpha (Era), Esr1 (gene 13982) (P19785 whole entry, looked up): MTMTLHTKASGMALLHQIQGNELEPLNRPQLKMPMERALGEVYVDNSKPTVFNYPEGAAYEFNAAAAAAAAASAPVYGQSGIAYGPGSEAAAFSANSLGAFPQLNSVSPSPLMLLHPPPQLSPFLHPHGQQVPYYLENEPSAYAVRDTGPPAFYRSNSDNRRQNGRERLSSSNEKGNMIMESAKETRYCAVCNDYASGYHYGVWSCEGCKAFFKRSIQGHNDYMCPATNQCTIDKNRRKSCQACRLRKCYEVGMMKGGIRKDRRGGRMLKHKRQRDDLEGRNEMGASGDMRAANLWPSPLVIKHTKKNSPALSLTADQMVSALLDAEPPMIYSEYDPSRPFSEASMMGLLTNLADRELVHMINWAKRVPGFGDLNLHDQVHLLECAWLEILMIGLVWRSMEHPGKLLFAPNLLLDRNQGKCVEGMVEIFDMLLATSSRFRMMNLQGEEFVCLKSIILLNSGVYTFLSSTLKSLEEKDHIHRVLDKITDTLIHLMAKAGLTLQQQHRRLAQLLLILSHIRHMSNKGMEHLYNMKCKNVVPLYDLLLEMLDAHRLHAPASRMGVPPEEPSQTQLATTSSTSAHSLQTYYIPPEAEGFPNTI

| Structure (SMILES) | outcome | AC50 |
| --- | --- | --- |
| CCCCCCCCC=O | inactive |  |
| NC(=O)Nc1ccc(Cl)cc1 | inactive |  |
| O=Nc1ccc(Nc2ccccc2)cc1 |  | 46.4 µM (active) |
| CCCCCCCCCC=O | inactive |  |
| O=C1c2ccccc2C(=O)N1SC1CCCCC1 | inactive |  |
| CC1COc2ccccc2N1C(=O)C(Cl)Cl (stereo not given) |  | 1.88 µM (active) |

Biological target: Agonist Androgen Response Element (ARE), AR (gene 367) (UniProt P10275)
Test: OT_AR_ARELUC_AG_1440: Odyssey Thera (OT) 24-hour CHO-K1 Luciferase Assay for Agonist Androgen Response Element (ARE) (AID 2283379)
In short: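 Seed CHO-K1 cells; dose compounds for 24 h; add D-luciferin plus ATP in PBS; read luminescence. Signal increase relative to vehicle defines agonist activity, with at least 3 replicate wells per sample.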

Sequence of Agonist Androgen Response Element (ARE), AR (gene 367) (P10275 whole entry, looked up): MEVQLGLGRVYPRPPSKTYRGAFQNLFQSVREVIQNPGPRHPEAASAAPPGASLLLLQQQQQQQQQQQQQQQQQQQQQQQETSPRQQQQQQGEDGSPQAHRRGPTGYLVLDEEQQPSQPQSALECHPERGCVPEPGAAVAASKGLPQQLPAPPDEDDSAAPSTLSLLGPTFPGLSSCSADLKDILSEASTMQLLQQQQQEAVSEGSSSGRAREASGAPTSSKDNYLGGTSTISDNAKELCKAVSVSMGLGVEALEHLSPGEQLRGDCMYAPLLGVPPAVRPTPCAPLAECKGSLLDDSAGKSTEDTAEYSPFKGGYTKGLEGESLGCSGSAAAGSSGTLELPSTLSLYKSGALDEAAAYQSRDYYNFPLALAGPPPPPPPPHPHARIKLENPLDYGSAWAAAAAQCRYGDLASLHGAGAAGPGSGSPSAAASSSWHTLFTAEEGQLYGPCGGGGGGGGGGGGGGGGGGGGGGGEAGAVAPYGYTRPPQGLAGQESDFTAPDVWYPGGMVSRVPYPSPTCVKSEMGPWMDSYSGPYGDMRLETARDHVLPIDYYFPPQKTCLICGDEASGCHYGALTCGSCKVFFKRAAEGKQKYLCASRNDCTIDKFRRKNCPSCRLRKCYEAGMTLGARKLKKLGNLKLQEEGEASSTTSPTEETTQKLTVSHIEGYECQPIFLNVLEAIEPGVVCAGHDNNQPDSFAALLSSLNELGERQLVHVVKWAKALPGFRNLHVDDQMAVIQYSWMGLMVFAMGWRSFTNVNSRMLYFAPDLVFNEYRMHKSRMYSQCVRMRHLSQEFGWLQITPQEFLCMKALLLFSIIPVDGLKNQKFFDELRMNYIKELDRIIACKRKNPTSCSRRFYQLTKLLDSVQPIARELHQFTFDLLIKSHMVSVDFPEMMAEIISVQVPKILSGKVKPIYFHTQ

| Structure (SMILES) | outcome |
| --- | --- |
| O=Nc1ccc(Nc2ccccc2)cc1 | inactive |
| CCCCCCCCCCCCCOS(=O)(=O)O | inactive |
| BrC1CCC(Br)C(Br)CCC(Br)C(Br)CCC1Br (stereo not given) | inactive |
| CCC/C=C/C=O | inactive |
| CCCCCCCCCCCCCCCC(=O)OC[C@H](O)[C@H]1OC(=O)C(O)=C1O | inactive |
